# Measurements reported in PubChem BioAssay.
# Values joined by “and” are separate entries in the source; they are usually repeats but may differ in a detail not shown here. Identical values can stand only once. Records with an inconclusive call do not appear. Active and inactive are the calls of the source.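 The calls were made as follows, unless noted: active = compounds killing one labelled cell type while sparing the other, by normalised counts and ratio limits, not self-fluorescent; inactive = the rest.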
# Experiments:
# [1] = blockers of polyQ-driven CASP3 activation – cell-based (AID 1583); details: polyglutamine-induced caspase-3 activation, cell assay; stronger effect = higher value;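 tested at 10 µM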
# [2] = yeast 75Q aggregation reduction – 75Q-TubU reporter (AID 1593); details: Yeast 75Q polyglutamine aggregation reporter
# [3] = P. berghei load reduction in hepatocytes – cell-based, HepG2, luciferase luminescence, HepG2 viability, primary screen (AID 624349; in the data active = parasite load remaining mostly below about 12%, no sharp cut-off; inactive = mostly above about 10%;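 also: 100% = mean of DMSO negative control wells on the same plate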); details: P. berghei liver stage in HepG2, luciferase luminescence, concentration not given here; parasite load remaining: stronger effect = lower value; viability: measured here: HepG2 viability without parasites
# [4] = EMT-state selective cytotoxicity in co-culture – imaging, PC-3E GFP, TEM4-18 mCherry, primary screen (AID 1345086); details: PC-3E GFP / TEM4-18 mCherry co-culture, imaging cell counts, at 1 µM; for red/green cell ratio (normalised): actives lie on both sides, counts scaled to control wells, 1 = unselective;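 as to all read-outs here: cells exposed to compound for 72 h before imaging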;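 as to red/green cell ratio (normalised): normalised mesenchymal count divided by normalised epithelial count so high means epithelial killing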
# [5] = tested on: Aerobactin synthetase IucA (Klebsiella pneumoniae); test: inhibition of K. pneumoniae IucA enzyme – biochemical, Tocris library, absorbance (AID 1345561; call rule not given here;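 also: 100% = enzyme without compound and 0% = no enzyme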); details: purified IucA enzyme assay, absorbance (OD) read-out; stronger effect = lower value;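 tested at 8 µM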
# [6] = viability loss in pontine glioma line – cell-based, SU-DIPG-XVII, MIPE5.0, CellTiter-Glo, qHTS, dose response (AID 1347060; cut-off not given, nearly all actives have AC50 up to about 26 µM); details: CellTiter-Glo ATP luminescence
# [7] = viability loss in pontine glioma line – cell-based, SU-DIPG-XIII, MIPE4.0, CellTiter-Glo, qHTS, dose response (AID 1347061; cut-off not given, nearly all actives have AC50 up to about 37 µM;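 also: cells exposed to compound for 48 hours before readout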); details: CellTiter-Glo ATP luminescence
# [8] = viability loss in pontine glioma line – cell-based, JHH-DIPG-1, MIPE4.0, CellTiter-Glo, qHTS, dose response (AID 1347062; cut-off not given, nearly all actives have AC50 up to about 27 µM); details: JHH-DIPG-1 viability, CellTiter-Glo ATP luminescence
# [9] = viability loss in pontine glioma line – cell-based, SU-DIPG-IV, MIPE4.0, CellTiter-Glo, qHTS, dose response (AID 1347063; cut-off not given, nearly all actives have AC50 up to about 30 µM;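 also: compound exposure lasted 48 hours before the viability readout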); details: CellTiter-Glo ATP luminescence
# [10] = viability loss in pontine glioma line – cell-based, SU-DIPG-XIII, MIPE5.0, CellTiter-Glo, qHTS, dose response (AID 1347064; cut-off not given, nearly all actives have AC50 up to about 23 µM); details: CellTiter-Glo ATP luminescence
# [11] = viability loss in pontine glioma line – cell-based, SU-DIPG-XXV, MIPE5.0, CellTiter-Glo, qHTS, dose response (AID 1347065; cut-off not given, nearly all actives have AC50 up to about 26 µM;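 also: cells exposed to compound for 48 hours before ATP readout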); details: CellTiter-Glo ATP luminescence
# [12] = growth inhibition of DIPG cells – cell-based, MIPE4.0 library, CellTiter-Glo luminescence, qHTS (AID 1347066; cut-off not given, nearly all actives have AC50 up to about 30 µM;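 also: cells exposed to compound for 48 hours before readout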); details: SU-DIPG-VI viability, CellTiter-Glo ATP luminescence
# [13] = JHH-DIPG-1 glioma cell viability, MIPE5.0 library, CellTiter-Glo luminescence, qHTS (AID 1347067; cut-off not given, nearly all actives have AC50 up to about 26 µM;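 also: cells exposed to compound for 48 hours before readout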); details: JHH-DIPG-1 glioma viability, CellTiter-Glo ATP luminescence
# [14] = growth inhibition of DIPG cells – cell-based, MIPE5.0 library, qHTS (AID 1347068; cut-off not given, nearly all actives have IC50 up to about 30 µM); details: SU-DIPG-XXV viability
# [15] = viability loss with induced miR-34 in A549 – imaging, A549 dox-inducible miR-34, nuclei and caspase counts, primary screen (AID 1347080;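 active = compounds whose cell count with miR-34 switched on is under 0.7 times the count with it off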); details: A549 miR-34 inducible, Hoechst nuclei count, 48 h
# [16] = galactose survival enhancers in mitochondrial complex I cybrids – cell-based, galactose medium, ATP luminescence, primary screen (AID 1645843;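 active = z-score of at least 1.8 in each of two replicates, scored against plate mean and spread of sample wells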;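 also: positive z means more ATP and so rescue of galactose-driven cybrid death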); details: complex I mutant cybrid cells, 72 h, stronger effect = higher value
# [17] = biological target: Mitogen-activated protein kinase 7 (Homo sapiens) (UniProt Q13164); test: Gal4-ERK5 driven luciferase induction – cell-based, HTS, primary screen (AID 1508626;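 active = luciferase signal above three times the same-plate solvent-only control wells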;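 also: luciferase driven by Gal4-ERK5 fusion binding five Gal4 sites before minimal TATA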); details: HeLa Gal4-ERK5 transactivation, 18 h, at 5 µM, stronger effect = higher value
# [18] = measured here: epithelial PC-3E GFP cell survival
# [19] = measured here: mesenchymal TEM4-18 mCherry cell survival
# Chain of Mitogen-activated protein kinase 7 (Homo sapiens) (Q13164 whole entry, looked up, the tested form may be a part): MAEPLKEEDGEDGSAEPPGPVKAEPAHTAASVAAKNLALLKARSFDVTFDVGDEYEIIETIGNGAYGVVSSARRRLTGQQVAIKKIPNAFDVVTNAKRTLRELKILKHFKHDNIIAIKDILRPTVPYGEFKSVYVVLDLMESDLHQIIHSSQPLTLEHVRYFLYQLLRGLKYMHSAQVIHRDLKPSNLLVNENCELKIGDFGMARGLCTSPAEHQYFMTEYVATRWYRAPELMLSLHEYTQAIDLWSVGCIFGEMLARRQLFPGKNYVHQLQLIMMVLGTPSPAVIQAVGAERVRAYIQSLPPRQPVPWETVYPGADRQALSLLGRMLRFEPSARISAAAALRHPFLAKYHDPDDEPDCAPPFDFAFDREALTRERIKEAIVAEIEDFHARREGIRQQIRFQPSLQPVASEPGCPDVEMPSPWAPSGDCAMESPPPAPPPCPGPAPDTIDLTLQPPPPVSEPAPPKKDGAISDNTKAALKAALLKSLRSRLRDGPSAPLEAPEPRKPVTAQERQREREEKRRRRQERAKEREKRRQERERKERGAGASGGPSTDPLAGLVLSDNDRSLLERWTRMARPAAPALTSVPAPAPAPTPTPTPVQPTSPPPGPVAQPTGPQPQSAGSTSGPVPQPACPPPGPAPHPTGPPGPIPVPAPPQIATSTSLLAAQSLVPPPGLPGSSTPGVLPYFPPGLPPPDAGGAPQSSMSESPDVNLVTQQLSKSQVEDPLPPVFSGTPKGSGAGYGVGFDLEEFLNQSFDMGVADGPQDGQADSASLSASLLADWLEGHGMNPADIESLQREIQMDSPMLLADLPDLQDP
structure (smiles),measurement,setting,value
CCCC(=O)Nc1ncnc2c1ncn2C1O[C@@H]2COP(=O)(O)O[C@H]2[C@H]1OC(=O)CCC (stereo partly specified),inhibition,[1],-71.1%
same,score,[2],1.26
same,parasite load remaining,[3],129% (inactive)
same,viability,[3],95%
same,red/green cell ratio (normalised),[4],0.94 (inactive)
same,normalised cell number,[4]; [18],0.93
same,normalised cell number,[4]; [19],0.88
COc1ccc([C@@H]2CC(=O)c3c(O)cc(O[C@@H]4O[C@H](CO[C@H]5O[C@@H](C)[C@H](O)[C@@H](O)[C@H]5O)[C@@H](O)[C@H](O)[C@H]4O)cc3O2)cc1O,inhibition,[1],12.3%
same,score,[2],1.13
same,red/green cell ratio (normalised),[4],0.82 (inactive)
same,normalised cell number,[4]; [18],0.99
same,normalised cell number,[4]; [19],0.81
CC[C@H](C)C(=O)O[C@H]1CCC=C2C=C[C@H](C)C(CCC3C[C@@H](O)CC(=O)O3)[C@H]21 (stereo partly specified),inhibition,[1],-3.44%
same,score,[2],0.88
same,red/green cell ratio (normalised),[4],0.93 (inactive)
same,normalised cell number,[4]; [18],0.95
same,normalised cell number,[4]; [19],0.89
CC(=O)N1CCCC1C(=O)O (stereo unspecified),parasite load remaining,[3],194% (inactive)
same,viability,[3],68.3%
same,red/green cell ratio (normalised),[4],0.79 (inactive)
same,normalised cell number,[4]; [18],1.3
same,normalised cell number,[4]; [19],1.03
CC(C)Oc1ccc2c(=O)cc(-c3ccccc3)oc2c1,inhibition,[1],19.6%
same,score,[2],0.68
same,red/green cell ratio (normalised),[4],0.86 (inactive)
same,normalised cell number,[4]; [18],1.15
same,normalised cell number,[4]; [19],0.99
CC1(C)C2CC[C@]3(C)C(C(=O)C=C4[C@@H]5C[C@@](C)(C(=O)O)CC[C@]5(C)CC[C@]43C)[C@@]2(C)CC[C@@H]1O (stereo partly specified),inhibition,[1],22.2%
same,score,[2],2.09
same,parasite load remaining,[3],94.2% (inactive)
same,viability,[3],71%
same,red/green cell ratio (normalised),[4],0.98 (inactive)
same,normalised cell number,[4]; [18],0.92
same,normalised cell number,[4]; [19],0.89
CCN(c1ccccc1)c1cc(NC)[n+](C)c(C)n1,remaining activity,[5],84.7% (inactive)
same,outcome,[6],inactive
same,outcome,[7],inactive
same,outcome,[8],inactive
same,outcome,[9],inactive
same,outcome,[10],inactive
same,outcome,[11],inactive
same,outcome,[12],inactive
same,outcome,[13],inactive
same,outcome,[14],inactive
same,fold change,"[15]; stronger effect = lower value, cell number ratio, induced over uninduced",1.03 (inactive)
same,fold change,[15]; measured here: relative caspase fold change +Dox/-Dox,0.719
same,cell count,"[15]; measured here: total cells with miR-34 induction, stronger effect = lower value",7990
same,cell count,[15]; measured here: total cells without miR-34 induction,7790
same,z-score,[16],0.245 (inactive)
COc1ccc(-c2cc(=O)c3c(O)cc(O[C@@H]4O[C@H](CO[C@H]5O[C@H](C)[C@@H](O)[C@H](O)[C@@H]5O)[C@@H](O)[C@H](O)[C@H]4O)cc3o2)cc1O,inhibition,[1],25.9%
same,score,[2],2.29
same,parasite load remaining,[3],42.5% (inactive)
same,viability,[3],98.3%
same,red/green cell ratio (normalised),[4],0.86 (inactive)
same,normalised cell number,[4]; [18],1.13
same,normalised cell number,[4]; [19],0.98
C[C@@H]1CC[C@@]2(OC1)OC1CC3C4CC=C5C[C@@H](O)CC[C@]5(C)C4CC[C@]3(C)C1[C@@H]2C (stereo partly specified),parasite load remaining,[3],131% (inactive)
same,viability,[3],91.4%
same,red/green cell ratio (normalised),[4],1.13 (inactive)
same,normalised cell number,[4]; [18],1.02
same,normalised cell number,[4]; [19],1.16
C[N+]1(C)C2CC(OC(=O)[C@@H](CO)c3ccccc3)CC1C1OC12 (stereo partly specified),inhibition,[1],17.7%
same,score,[2],1.45
same,parasite load remaining,[3],89.5% (inactive) and 73.4% (inactive)
same,viability,[3],78.8% and 91.6%
same,red/green cell ratio (normalised),[4],1.4 (inactive)
same,normalised cell number,[4]; [18],0.85
same,normalised cell number,[4]; [19],1.19
CC(C)(C)NC[C@@H](O)COc1nsnc1N1CCOCC1,inhibition,[1],6.36%
same,score,[2],1.66
same,parasite load remaining,[3],198% (inactive)
same,viability,[3],72.4%
same,red/green cell ratio (normalised),[4],1.2 (inactive)
same,normalised cell number,[4]; [18],0.88
same,normalised cell number,[4]; [19],1.05
CC1=C2C(=CO[C@H](C)[C@H]2C)C(=O)C(C(=O)O)=C1O,inhibition,[1],1.38%
same,score,[2],0.74
same,red/green cell ratio (normalised),[4],1.08 (inactive) and 1.06 (inactive) and 0.92 (inactive)
same,normalised cell number,[4]; [18],0.92 and 0.97 and 1.03
same,normalised cell number,[4]; [19],0.99 and 1.03 and 0.95
same,luciferase signal,[17],52 AU (inactive)
Nc1ccn(C2O[C@H](CO)[C@@H](O)[C@H]2O)c(=O)n1 (stereo partly specified),inhibition,[1],22%
same,score,[2],1.09
same,red/green cell ratio (normalised),[4],1.13 (inactive)
same,normalised cell number,[4]; [18],1.06
same,normalised cell number,[4]; [19],1.19
COC1=CC(C)[C@@H]2C[C@H]3OC(=O)C[C@H]4C(C)=C(OC)C(=O)C([C@@]34C)[C@@]2(C)C1=O (stereo partly specified),inhibition,[1],22.5%
same,score,[2],1.3
same,red/green cell ratio (normalised),[4],0.78 (inactive)
same,normalised cell number,[4]; [18],1.31
same,normalised cell number,[4]; [19],1.03
